Compounds with a hit are over-represented: about 1.8% of the library has one in this group of screens.
PAD4 FP inh: blocks human protein arginine deiminase 4. recombinant PAD4, RCA probe fluorescence polarization. inhibition, % at 6.36 µM. 330,000 tested, 0.41% active;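 active means percent inhibition above a cutoff equal to the mean of all tested compounds plus 3 SD, cut at about 15% in these data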;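 further: 0% = PAD4 with RCA probe and DMSO and 100% = probe without PAD4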
PME-1 inh: blocks human protein phosphatase methylesterase 1; Q9Y570; recombinant PME-1, FP-Rh probe fluorescence polarization; inhibition, % at 5.9 µM; 320,000 tested, 0.53% active; AID 2130;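 active means inhibition above the campaign mean of all compounds plus 3 SD, cut at about 26% in these data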;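 further: competitive labeling of PME-1 active site by serine hydrolase directed probe; 0% = PME-1 with DMSO and 100% = wells lacking PME-1 enzyme; inhibitors block probe labeling so polarization falls and inhibition rises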
Target sequence (Q9Y570 whole entry, looked up): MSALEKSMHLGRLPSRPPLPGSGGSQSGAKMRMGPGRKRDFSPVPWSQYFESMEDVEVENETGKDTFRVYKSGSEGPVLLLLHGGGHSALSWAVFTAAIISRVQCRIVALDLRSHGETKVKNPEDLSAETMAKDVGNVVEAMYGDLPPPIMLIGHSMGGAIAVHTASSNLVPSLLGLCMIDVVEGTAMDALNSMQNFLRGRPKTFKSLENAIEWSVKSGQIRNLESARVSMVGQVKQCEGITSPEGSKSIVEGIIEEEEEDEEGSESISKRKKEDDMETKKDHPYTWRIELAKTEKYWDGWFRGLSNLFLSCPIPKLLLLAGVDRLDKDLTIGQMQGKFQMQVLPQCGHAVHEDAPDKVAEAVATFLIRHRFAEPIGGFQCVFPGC
LYPLA2 inh: blocks human lysophospholipase 2, a PME1 counter-screen; inhibition, % at 5.9 µM; recombinant LYPLA2, FP-Rh probe fluorescence polarization; 320,000 tested, 0.38% active; AID 2177;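 active means inhibition above the screen-wide mean plus 3 SD, limit set per campaign, cut at about 26% in these data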;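 further: 0% = LYPLA2 with DMSO and 100% = wells lacking LYPLA2 enzyme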
Target sequence (O95372 whole entry, looked up): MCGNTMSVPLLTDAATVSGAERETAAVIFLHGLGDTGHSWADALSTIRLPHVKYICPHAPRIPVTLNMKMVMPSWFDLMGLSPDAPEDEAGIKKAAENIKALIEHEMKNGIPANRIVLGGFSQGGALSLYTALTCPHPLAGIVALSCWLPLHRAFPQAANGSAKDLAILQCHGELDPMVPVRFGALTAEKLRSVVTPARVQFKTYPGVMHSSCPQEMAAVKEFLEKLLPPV
GSTO1 counter: GSTO1 inhibition, counter-screen for RBBP9 inhibitors. recombinant GSTO1, activity-based probe fluorescence polarization. inhibition, % at 5.96 µM. 300,000 tested, 1.1% active;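 active means inhibition above the campaign mean inhibition plus 3 SD, cut at about 35% in these data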;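 further: 0% = GSTO1-1 with DMSO and 100% = wells lacking GSTO1-1 enzyme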
Fam108B inh: Fam108B inhibition, counter-screen for RBBP9 inhibitors. recombinant Fam108B, FP-Rh probe fluorescence polarization. inhibition, % at 9.51 µM. 300,000 tested, 0.33% active;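 active means inhibition above the screen mean inhibition plus 3 SD, computed separately per campaign, cut at about 18% in these data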;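 further: inhibitors lower polarization as less probe binds the enzyme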
LYPLA1 inh: LYPLA1 (human) inhibition in PME1 counter-screen; O75608; recombinant LYPLA1, FP-Rh probe fluorescence polarization; inhibition, % at 5.9 µM; 320,000 tested, 0.16% active; AID 2174;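 active means inhibition above the mean of all tested compounds plus 3 SD, set per campaign, cut at about 14% in these data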;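 further: inhibitors block serine hydrolase probe labeling of LYPLA1 so polarization falls; 0% = enzyme with DMSO and 100% = wells lacking LYPLA1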
An asterisk follows results filed as active; . = not tested or not shown.

SMILES | PAD4 FP inh | PME-1 inh | LYPLA2 inh | GSTO1 counter | Fam108B inh | LYPLA1 inh
O=C(NCc1ccc(F)cc1)C(=O)Nc1nc(C23CC4CC(CC(C4)C2)C3)cs1 | -1.5 | -5.1 | -4.8 | -9.2 | -5.0 | -3.0
CN(CC(=O)NCc1ccccc1Cl)S(=O)(=O)c1ccc2c(c1)n(C)c(=O)c(=O)n2C | -0.8 | 6.9 | -7.5 | 1.7 | -0.2 | 0.0
COc1ccc(N2CCN(C(=O)COC(=O)Cc3cccc(OC)c3)CC2)cc1 | -2.3 | -2.9 | 0.3 | -6.2 | -2.3 | -0.4
O=C(NNC(=O)c1cc(O)c(O)c(O)c1)NC1CCCCC1 | 2.0 | 5.4 | 4.3 | 35.9* | 3.8 | 0.6
Nc1c(C(=O)Nc2ccc(Cl)c(C(=O)O)c2)sc2nc3c(cc12)CCCC3 | 1.1 | 9.4 | 0.1 | 5.8 | -1.9 | 2.0
CC(C)NC(=O)Nc1ccc2c(c1)C(=O)N([C@H](C)CO)C[C@H](C)[C@@H](CN(C)S(C)(=O)=O)O2 | -6.4 | . | . | . | . | .
N#C/C(=C\c1ccc(-c2ccc([N+](=O)[O-])cc2)o1)C(=O)Nc1nc(-c2cccs2)cs1 | -37.3 | 0.6 | -7.5 | -19.8 | 0.2 | -13.4
Cc1cccc(NC(=O)CCc2nnc3ccc(NCc4ccco4)nn23)n1 | -0.2 | -8.5 | -6.1 | -3.1 | 0.3 | -1.7
CC(Oc1cccnc1[N+](=O)[O-])C(=O)Nc1cccc(Cl)c1 (configuration not stated) | 6.9 | 1.9 | 9.3 | . | . | 0.7
O=C(O)c1cc(NN=Nc2cccc(S(=O)(=O)O)c2)cc([N+](=O)[O-])c1 | -0.4 | -2.3 | 3.5 | 1.3 | 2.9 | 2.4
Cc1ccc(CC2CC(=O)N(C(Cc3ccccc3)C(=O)O)C2=O)cc1 (configuration not stated) | -5.9 | 1.9 | 5.3 | 35.8* | 1.2 | 3.7
CCOc1cc(/C=C2/SC(=S)N(CC(=O)O)C2=O)ccc1OC(=O)c1cccs1 | -0.1 | -31.9 | -19.3 | -64.3 | -12.9 | -10.1
CCOC(=O)c1c(NC(=O)C2CC(Cl)=CCC2C(=O)O)sc2c1CC(C)(C)OC2 (configuration not stated) | -7.0 | 0.1 | 4.2 | -3.9 | -2.8 | 0.4
NCc1cccc(CNc2ccc([N+](=O)[O-])cc2C(N)=O)c1 | -1.0 | 5.7 | 3.7 | 0.1 | -0.5 | 2.4
COc1ccc(OC(C)C(=O)N(C)Cc2nc(-c3cccc(C)c3)no2)cc1 (configuration not stated) | -4.5 | -1.5 | 1.8 | -5.0 | 3.5 | 2.4
CN(C)c1ccc(C2Nc3cccc4cccc(c34)N2)cc1 | -0.6 | 12.0 | -8.9 | 20.2 | 7.3 | -2.4
COc1ccc(-c2nnc(SCc3ccc(C(=O)O)cc3)n2C)cc1OC | 1.3 | 1.2 | -2.5 | 2.8 | 1.1 | -5.6
COc1cc(CNc2ccc(N3CCCC3)cc2)ccc1OCc1ccccc1 | -15.4 | 4.6 | 4.8 | 53.5* | 5.2 | 2.1
COc1ccc2cc3c(N)c(C(=O)NCc4ccco4)sc3nc2c1 | -1.6 | 34.5* | -0.6 | 0.1 | 4.9 | -6.5
Cc1ccc(C(=O)COC(=O)c2cccc(NC(=O)c3ccc([N+](=O)[O-])cc3[N+](=O)[O-])c2)cc1 | 3.2 | 31.8* | 24.2 | -24.0 | 12.0 | -18.6
CN(CCc1ccccc1)C(=O)c1ccc(NC(=O)Cc2ccc([N+](=O)[O-])cc2)cc1 | -3.9 | . | . | . | . | .
Cc1ccc(CN2CCN(/N=C/c3ccc(O)c(O)c3)CC2)cc1 | 6.7 | 4.9 | 6.6 | 35.9* | 1.5 | 0.5
O=C(O)c1[nH]c2ccccc2c1C(c1cc(Br)ccc1O)c1c(C(=O)O)[nH]c2ccccc12 | -2.6 | -0.6 | 4.6 | 59.4* | 6.6 | -0.6
CC(C)(C)c1nnc(N/N=C/c2ccccc2O)n(N)c1=O | 2.6 | -2.5 | -9.2 | -1.0 | 0.1 | -3.1
Nc1c(C(=O)NCCN2CCOCC2)c2nc3ccccc3nc2n1-c1ccc2c(c1)OCO2 | -6.7 | -6.4 | -1.2 | 16.0 | 9.0 | -0.9
SMILES | PAD4 FP inh | PME-1 inh | LYPLA2 inh | GSTO1 counter | Fam108B inh | LYPLA1 inh
O=S(=O)(Nc1ccc(Cl)cn1)c1ccc(Cl)cc1 | -2.8 | 4.6 | 1.9 | -1.6 | 0.2 | -1.7
Cc1cccc(NC(=O)CN2C(=O)COc3ccc(Cl)cc32)c1 | 2.7 | -1.6 | 40.0* | 3.0 | 0.0 | -1.9
Nc1c(/C=C2/C=CC(=O)C(O)=C2)c(=O)nc2sc(CC(=O)N3CCCCC3)nn12 | 2.7 | 4.8 | -3.7 | 41.5* | 13.4 | -0.2
CCCCN(CC)C(=O)C1CCC(CNS(=O)(=O)c2cccc3nsnc23)CC1 (configuration not stated) | -2.7 | 2.1 | 0.9 | -0.8 | -2.6 | 0.0
CC(C)N(CC(=O)Nc1ccc(Cl)cc1C(F)(F)F)C(=O)CCl | -0.1 | 1.9 | 0.3 | 66.2* | -2.3 | -2.1
CCOC(=O)c1c(C)[nH]c(C)c1C(=O)COC(=O)c1ccc(OC)c(OC)c1 | -3.5 | 1.8 | 1.5 | 35.3* | -0.3 | 0.2
CC(=O)c1sc(N/N=C\c2ccc(Br)cc2)nc1C | 1.2 | 26.7* | -4.5 | 0.7 | 0.6 | -2.4
CCCn1c(CCC(=O)Nc2ccccc2Cc2ccccc2)nc2cc(S(=O)(=O)N3CCOCC3)ccc21 | -13.1 | 37.3* | -15.6 | -8.0 | -13.7 | -9.3
CN(C(=S)Nc1ccc(SC(F)F)cc1)c1ccc(O)cc1 | 11.4 | 5.7 | 14.5 | 65.7* | 1.6 | 0.9
Cc1cc(C(=O)CSc2nnc(N)s2)c(C)n1C1CC1 | -2.7 | -1.4 | 3.3 | 5.8 | -1.3 | 3.6
CCOC(=O)c1c(C)[nH]c(C2=NNC(=Nc3ccc(OCC)cc3)SC2)c1C | -20.8 | 27.7* | 0.5 | -2.3 | 6.9 | -8.6
O=C(COC(=O)c1cc(=O)[nH]c2ccccc12)NCc1ccccc1 | -6.1 | . | . | . | . | .
COc1cc(/C=C2\C(=N)N3N=C(C)SC3=NC2=O)cc(Cl)c1OCCOc1ccc(NC(C)=O)cc1 | -6.7 | -7.3 | -2.5 | 3.6 | -0.7 | -6.4
Cc1ccc2c(-c3csc(N)n3)c[nH]c2c1 | -21.7 | 51.4* | -4.7 | -11.3 | 14.0 | -13.7
COc1ccc2c(c1)OC(O)(C(F)(F)F)CC2=O (configuration not stated) | -3.0 | 4.4 | -4.1 | 36.1* | -2.2 | -3.1
c1ccc(-c2c(-c3ccccc3)n(Cc3ccco3)c3ncnc(NCCCn4ccnc4)c23)cc1 | -4.1 | 12.2 | 1.4 | 10.6 | 2.7 | 2.9
CC1OC2(C)OC(=N)C1(C#N)C(C#N)(C#N)C2c1ccccc1 (configuration not stated) | 25.1* | 15.8 | 15.1 | 9.7 | 14.5 | 11.2
Cc1cc(SCC(=O)N/N=C/c2ccc(O)c(O)c2O)c(C)cc1Br | 4.3 | 31.2* | -6.5 | 18.4 | 9.5 | -17.7
CCc1nc2sc3c(c2c(=O)n1NC(=O)CCl)CCCC3 | 2.2 | 4.5 | 9.6 | 58.4* | 2.0 | 5.6
O=C(NN1C(=O)/C(=C/c2cc([N+](=O)[O-])ccc2O)SC1=S)c1ccccc1O | -4.6 | 3.6 | -0.9 | 67.4* | 2.1 | -6.5
O=C(O)c1cccc2c1C(=O)c1cccc3snc-2c13 | 1.9 | 8.3 | 1.7 | 3.9 | -0.5 | -1.4
O=S(=O)(Nc1ccc(N=Nc2ccc(O)c3ccccc23)cc1)c1ccccc1 | -17.0 | 38.9* | 7.0 | 4.3 | 15.0 | -14.0
Cc1ccc(N=Nc2c(N)n(-c3ccccc3)[nH]c2=O)cc1 | 2.3 | 35.1* | 2.6 | 9.0 | 1.5 | -1.3
COc1cc(C(=O)/C=C/c2cccnc2)c([N+](=O)[O-])cc1OC | -2.4 | 6.2 | 7.9 | 9.4 | 4.5 | 2.6
